Screening data as filed in PubChem BioAssay.
Rows were chosen to be rich in hits. Some 17% of all compounds tested hit in one or more screens of this group.
TGFb inhibitor = TGF-b pathway inhibition | Potency, µM (highest dose often 46.1 µM), for inactives: at the highest dose activity, negative = inhibition, usual class: inhibitors | AID 588855 | 1.2% of 410,000 active | HepG2 CAGA-GFP TGF-b/SMAD3 reporter, GFP fluorescence, 18 h; TGF-beta stimulated, 500 pg/mL final; also: % is scaled to controls: 0 for no effect and ±100 for the full control effect; nearly all actives have a fitted effect of over 65% in size
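Read-out: total well GFP (ex488/em500-530) summed from mean per-cell fluorescence. Cells: HEPG2 CAGA-GFP, 1% FBS DMEM, 18 h at 37 degrees C with 500 pg/mL final TGF-beta. Unstimulated wells served as the full-inhibition control; stimulated DMSO wells = 0%.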
HT1080-NT tox = kills 2HG-producing HT-1080-NT fibrosarcoma cells; HT-1080-NT fibrosarcoma viability, CellTiter-Glo ATP luminescence, 48 h; Potency, µM (series often up to 46.1 µM), without a hit: at the top dose activity, negative = less viability, actives largely listed as cytotoxic; 1.6% of 360,000 active;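 also: NT is the 2HG producing partner of a matched IDH1 knockdown line; 0% = DMSO-treated cells and -100% = media-only wells without cells; nearly all actives have a fitted effect of over 55% in size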
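Read-out is CellTiter-Glo luminescence after 10 minutes at room temperature, following 48 hours' compound treatment of HT-1080-NT cells (750 cells/well, RPMI, 5% FBS, 37 degrees C).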
HT1080 IDH1KD tx = kills HT-1080 cells with IDH1 knockdown; HT-1080 IDH1 knockdown viability, ATP luminescence, 48 h; Potency, µM (highest dose often 46.1 µM), without a hit: top-dose activity, negative = toxicity, actives largely listed as cytotoxic; 2% of 360,000 active;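 also: 0% = DMSO wells and -100% = cell-free medium wells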
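HT-1080-IDH1KD cells (IDH1 knocked down), 750/well in RPMI with 5% FBS, treated with compound 48 h at 37 degrees C. Viability by CellTiter-Glo luminescence, normalised to DMSO and no-cell wells; concentration-response curves classed.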
TDP1 cell noCPT = qHTS for Inhibitors of human tyrosyl-DNA phosphodiesterase 1 (TDP1): qHTS in cells in absence of CPT. DT40 Tdp1-/- hTDP1 cells, no CPT, ATP luminescence, 48 h. Potency, µM (highest dose often 46.2 µM), inactives show top-dose activity change, negative = growth inhibition, hits mostly inhibitors. 15% of 420,000 active. AID 686978, 2013; also: % is scaled to controls: 0 for no effect and ±100 for the full control effect; nearly all actives have a fitted effect of over 55% in size
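DT40 Tdp1-/-;hTDP1 cells, no CPT (DMSO vehicle only), 400 cells/well; compounds pin-transferred; ≥48 hr, 37 °C; CellTiter-Glo 30 min RT dark, luminescence read.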
HepG2 viability = counter-screen for TGF-b inhibitors: cytotoxicity in HepG2 cells. HepG2 CAGA-GFP viability, ATP luminescence, 18 h. Potency, µM (series often up to 46.1 µM), without a hit: top-dose activity change, negative = cytotoxicity, hits mostly cytotoxic. 0.76% of 410,000 active. AID 588856
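HepG2 CAGA-GFP cells (1000/well, DMEM with 1% FBS) received compound, then TGF-beta at 500 pg/mL final, and were incubated 18 hours at 37 degrees C. Viability was read by CellTiter-Glo luminescence. Media-only wells were set as complete cell-killing and DMSO as no toxicity.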
TDP1 cell CPT = DT40-hTDP1 cell growth loss with CPT | 12% of 420,000 active | Potency, µM (highest dose often 46.2 µM), without a hit: top-dose activity change, negative = growth inhibition, most hits filed as inhibitors | chicken DT40 Tdp1-/-;hTDP1 cells + 20 nM CPT, ATP luminescence, 48 h; also: % is scaled to controls: 0 for no effect and ±100 for the full control effect; nearly all actives have a fitted effect of over 55% in size
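Chicken DT40 Tdp1-/- cells complemented with human TDP1, 400 cells/well, exposed to compounds plus 20 nM camptothecin for at least 48 h at 37 C; viability read as ATP content by CellTiter-Glo luminescence.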
* = called active by the depositor; ? = inconclusive; · = not tested or not shown; [ ] = remark or other dose. Calls follow the shape of the dose curve; as a rule, active = well fitted curve in the direction sought with a large enough effect; inconclusive = small, poorly fitted or top-dose-only effect, or another doubt; inactive = no such curve, though single readings can be large; an effect the other way counts as inactive or inconclusive. Potency is read from the fitted curve at half-maximal effect.

SMILES	TGFb inhibitor	HT1080-NT tox	HT1080 IDH1KD tx	TDP1 cell noCPT	HepG2 viability	TDP1 cell CPT
CC1=CC(C)(C)NC(=S)N1c1ccccc1C	2.2%	0.8%	-1.1%	25.9µM*	2.7%	?
COc1ccc(CCNC(=O)CSc2nnc(CNC(=O)c3cc(OC)c(OC)c(OC)c3)o2)cc1OC	-0.5%	18.0%	8.4%	29.9%	-8.4%	3.6%
Cc1ccc(NC(=O)COC(=O)c2cc(=O)c3ccccc3o2)cc1F	-2.4%	-2.5%	-0.7%	27.1%	1.4%	-14.3%
COc1ccc(/C=N/Nc2nc(Nc3ccccc3)nc(N3CCCCC3)n2)cc1OC	21.5%	-15.3%	-13.1%	20.6µM*	-15.5%	?
O=C(CN1CCCc2ccccc21)N/N=C/c1c(O)ccc2ccccc12	0.0%	?	?	3.66µM*	-14.1%	4.11µM*
COc1ccc(C(=O)/C=C/Sc2nc3ccccc3o2)cc1	10µM*	?	3.26µM*	2.31µM*	17.8µM*	2.59µM*
Cc1ccc(-n2ncc(C(=O)N3CCCCC3)c2C2CCN(C(=O)OC(C)(C)C)CC2)cc1C	-25.3%	·	·	?	-0.5%	?
O=C(Cc1ccccc1[N+](=O)[O-])OCC(=O)N1CCN(c2ccccc2)CC1	-2.9%	-1.2%	7.9%	-23.0%	3.5%	-8.9%
CCOC(=O)N/N=C\c1ccc([N+](=O)[O-])o1	?	-10.1%	?	22.4µM*	-48.9%	?
COc1ccc(S(=O)(=O)N2CCN(Cc3cc(OC)c(OC)c(OC)c3)CC2)cc1	15.8%	6.9%	-0.3%	?	-3.0%	?
Cc1ccc(CS(=O)(=O)Cc2ccc(C(=O)NCCc3ccc(Cl)cc3)o2)cc1	13.6%	·	·	-12.9%	0.9%	-17.1%
Cc1ccc(OCc2ccc(C(=O)Nc3c(C)nn(Cc4c(F)c(F)c(F)c(F)c4F)c3C)o2)c([N+](=O)[O-])c1	?	?	?	18.4µM*	-5.1%	13µM*
NC(Cc1c[nH]c2ccccc12)C(=O)O (stereo not drawn)	·	·	·	?	·	-71.5%
COc1ccc(-c2cn3nc(SCC(=O)Nc4cccc(C)c4C)ccc3n2)cc1	3.6%	·	·	?	-2.4%	14.6µM*
COC(=O)C1CCN(Cc2ccc3c(c2)CN(C(=O)c2ccnn2C)CCO3)CC1	·	·	·	-2.6%	·	1.1%[9.04 µM]
COc1ccccc1/C=N/OCc1ccc(C#N)cc1	-0.6%	17.2%	24.0%	-24.8%	-3.5%	8.6%
COc1ccc(NC(=O)c2sccc2-n2cccc2)cc1	-3.6%	-10.3%	-0.3%	?	10.1%	-28.4%
O=C(NCCc1ccc(Cl)cc1)C1CCN(Cc2cc3ccccc3n2Cc2ccccc2)CC1	-26.2%	·	·	18.4µM*	-29.4%	23.1µM*
O=C(/C=C/c1cccc(Cl)c1)NCCN1CCOCC1	6.6%	3.7%	18.7%	8.1%	-1.7%	6.0%
CCCC(=O)NC(NC(=S)Nc1c(C)n(C)n(-c2ccccc2)c1=O)C(Cl)(Cl)Cl (stereo not drawn)	-13.5%	9.4%	12.7%	29.1µM*	-24.5%	?
CC(Nc1oc(-c2ccc(COc3ccccc3)o2)nc1C#N)c1ccccc1 (stereo not drawn)	?	·	·	9.2µM*	11.2µM*	6.51µM*
Cc1ccc(-c2csc(NCCn3c(-c4ccncc4)nc4cc(C(F)(F)F)ccc43)n2)cc1	3.2%	-2.4%	0.6%	?	-20.6%	29.1µM*
CCN(CC)c1ccc(S(=O)(=O)N2CCOCC2)cc1NC(=O)CSc1ccccc1	-7.4%	-1.9%	-13.0%	?	-1.7%	16.4µM*
CN(C)P(=O)(Nc1cccc2ccccc12)Nc1cccc2ccccc12	-17.5%	1.4%	0.5%	9.2µM*	-30.5%	8.2µM*
CC1CCc2nc3ncn(Cc4ccc(Cl)cc4)c(=O)c3cc2C1 (stereo not drawn)	0.5%	·	·	23.1µM*	-1.7%	18.4µM*
SMILES	TGFb inhibitor	HT1080-NT tox	HT1080 IDH1KD tx	TDP1 cell noCPT	HepG2 viability	TDP1 cell CPT
COC(=O)[C@@]12CCCN1[C@H](c1ccc(-c3cccc(Cl)c3)cc1)[C@H]1C(=O)N(C)C(=O)[C@H]12	?	-4.6%	-9.0%	9.2µM*	-27.3%	23.1µM*
COCCCNC(=O)c1ccc(Cn2c(=O)c3ccccc3n(CC(=O)Nc3ccc(C)cc3C)c2=O)cc1	-7.7%	·	·	-2.1%	-31.8%	-3.7%
Nc1c(Br)cc(/C=C2\C=Cc3ccccc32)cc1Br	-27.9%	·	·	?	-35.7%	?
COc1ccc2c(c1)CC(NC(=O)Nc1cc(Cl)ccc1OC)CO2 (stereo not drawn)	-28.9%	·	·	?	-20.1%	23.1µM*
COc1cccc(CN2CCC2(C)C(=O)Nc2ccc(C)cc2)c1F (stereo not drawn)	-3.1%	?	-17.6%	23.1µM*	-11.3%	16.4µM*
Cc1cccc(Cn2cnc3c(nnn3Cc3ccc(F)cc3)c2=O)c1	-4.2%	10.8%	-4.6%	?	2.2%	?
CC(=O)C[C@H]1c2cc(C(F)(F)F)ccc2S(=O)(=O)N1c1ccc(N(C)C)cc1	-22.0%	-6.0%	-2.2%	14.6µM*	-3.5%	7.94µM*
CC(C)N(C(=O)[C@H]1C[C@H](CC(=O)NCCC2=CCCCC2)C(=O)N2CCc3c([nH]c4ccc(Cl)cc34)[C@]12C)C(C)C	?	-6.0%	-3.2%	25.9µM*	-22.1%	29.1µM*
O=C(NCc1ccccc1)c1ccc2c(c1)nc1n2CCOC1	0.9%	·	·	-5.0%	3.6%	-11.8%
O=C(c1ccc(-n2cncn2)c([N+](=O)[O-])c1)N1CCN(S(=O)(=O)c2ccccc2F)CC1	-17.9%	-3.5%	-12.7%	?	0.0%	-13.1%
Cc1cc(NC(=O)c2ccccc2C)ccc1NC(=O)c1ccccc1Cl	4.9%	-6.8%	-4.8%	?	1.4%	-21.8%
O=C(c1ccc([N+](=O)[O-])o1)N1CCN(Cc2ccccc2)CC1	?	-10.0%	-14.3%	25.9µM*	-107.0%	14.6µM*
CCOc1ccc2[nH]c(=O)c(CN(Cc3cccs3)Cc3nnnn3C(C)(C)CC)cc2c1	?	0.0%	-7.5%	15.8µM*	-32.5%	16.4µM*
Cc1ccc(NS(=O)(=O)c2ccc(Cl)c(C(=O)Nc3cccc(C(=O)O)c3)c2)cc1	-3.7%	-4.6%	-0.6%	-14.6%	-0.6%	-3.3%
Cc1ccc2oc3c(c(=O)c2c1)C(c1cccc(O)c1)N(c1ccccn1)C3=O (stereo not drawn)	-5.9%	-0.2%	-14.9%	?	1.1%	?
Cn1cc(/C=C(\C#N)C(=O)Nc2ccccc2O)c2ccccc21	-20.8%	-19.0%	-27.0%	18.4µM*	-25.3%	?
